In PubChem BioAssay AID651871 (Sanford-Burnham Center for Chemical Genomics, 2012):
Where “and” joins values, the source holds several entries; their conditions need not be identical. Equal entries are not always repeated.

What follows are compounds tested on H9c2 (assay: protection of cardiomyocytes from stress damage, SAR follow-up, cell-based, panel, H9c2 and HL-1, ATP luminescence, set 2 (AID 651871;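 also: cells exposed to stressor for 2 h before ATP readout; reference of the scale not given here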)). Conditions: H9c2/HL-1 cardiomyocytes, 2-deoxyglucose stress, with 2-deoxyglucose; run 10, at 79 µM (top of the series) unless noted.
With `COc1ccc2nc(-c3cc(OC)c(OC)c(OC)c3)cc(C(=O)NCC(=O)Nc3ccc(C(C)=O)cc3)c2c1` the activity (protection/inhibition) was 78.3%.
In the case of `COc1ccc2c(c1OC)C(=O)N1c3ccccc3C(=O)N(Cc3cccc(Cl)c3Cl)C21` (stereo not drawn), the activity (protection/inhibition) is reported as 76% and 73.8% and -3.2%.
With `CCOC(=O)c1cccc(NC(=O)CNC(=O)c2cc(-c3cc(OC)c(OC)c(OC)c3)nc3ccccc23)c1` the activity (protection/inhibition) was 82.3% [run 10, at 39.5 µM].
